High-throughput results: PubChem, several laboratories
Redox H2O2 prof = compounds producing H2O2 with reducing agent – biochemical, NIH compound library profiling, artefact control for MLSCN library redox annotation, primary screen. DTT-dependent redox cycling H2O2, phenol red/HRP absorbance; 100% = 100 µM peroxide control, 0% = buffer. activation, % at 10 µM. 200,000 tested, 0.03% active;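 active = activation of at least 50% relative to the plate's high and low controls in the primary single-dose screen; inactive = activation below 50%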;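 note: compound incubated with DTT at 0.8 mM final as the reducing agent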
p97 inhibitor = inhibitors of human p97 ATPase, primary screen, biochemical; recombinant p97 ATPase, Kinase-Glo ATP luminescence, 3 h; inhibition, % at 8 µM; 220,000 tested, 0.42% active; in the data active = inhibition above about 15%;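 note: 0% = DMSO vehicle and 100% = wells lacking enzyme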
S1P4 ag = S1P4 receptor agonists, primary screen, cell-based. Sphingosine 1-phosphate receptor 4 (Homo sapiens), O95977. S1P4-expressing cell line, agonist reporter assay. activation, % at 4.98 µM. 220,000 tested, 0.35% active. AID 1509, 2009; in the data active = activation above about 11%;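 note: 0% = DMSO vehicle and 100% = reference agonist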
S1P4 antagonist = S1P4 receptor antagonists, primary screen, cell-based; inhibition, % at 4.98 µM; Sphingosine 1-phosphate receptor 4 (Homo sapiens), O95977; 220,000 tested, 0.26% active; S1P4-expressing cells, antagonist mode, reporter read-out; in the data active = inhibition above about 29%;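 note: 0% = wells stimulated with agonist and 100% = vehicle wells without agonist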
S1P3 antagonist = S1P3 receptor antagonists, primary screen, cell-based | Sphingosine 1-phosphate receptor 3 (Homo sapiens), Q99500 | CHO S1P3 NFAT-BLA reporter, FRET fluorescence, antagonist mode | inhibition, % at 4.98 µM | 170,000 tested, 0.27% active | AID 485, 2006;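 active = inhibition above the plate cutoff, the mean inhibition of test wells on that plate plus 3 SD, cut at about 28% in these data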;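 note: cells challenged with S1P at its EC80 of 0.8 µM; blue over green emission ratio from cleaved BLA substrate after 4 h stimulation; 0% = S1P-stimulated wells and 100% = unstimulated DMSO-only wells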
SUMO HTRF inh = inhibitors of in vitro SUMOylation cascade, primary screen, biochemical, HTRF, uHTS. SUMO-conjugating enzyme UBC9 (Homo sapiens), P63279. HTRF SUMOylation assay, SAE1/SAE2 + UBC9. inhibition, % at 35 µM. 290,000 tested, 0.36% active; in the data active = inhibition above about 50%, passing the limit was not always enough; inconclusive = no clear call, values can overlap the other calls
Target sequence (P63279 whole entry, looked up): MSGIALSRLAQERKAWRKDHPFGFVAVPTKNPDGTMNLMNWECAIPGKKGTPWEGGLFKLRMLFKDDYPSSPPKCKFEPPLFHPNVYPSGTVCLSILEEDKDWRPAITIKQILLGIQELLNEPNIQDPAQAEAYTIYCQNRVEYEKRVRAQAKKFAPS
S1P4 antag conf = S1P4 receptor antagonists, human, confirmation, cell-based | shares compounds with S1P4 antagonist | S1P4-expressing cell line, antagonist mode, reporter read-out | inhibition, % at 4.98 µM | 520 tested, 71% active | AID 1524, 2009; in the data active = inhibition above about 30%
S1P1 antagonist = S1P1 receptor antagonists, human, counter-screen for S1P4 antagonist project, cell-based; shares compounds with S1P4 antagonist; cell-based S1P1 antagonist counterscreen, inhibition; inhibition, % at 4.98 µM; 520 tested, 37% active; AID 1564, 2009; in the data active = inhibition above about 40%;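 note: receptor stimulated with S1P near its EC80; 0% = agonist stimulated wells and 100% = vehicle only wells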
Target sequence (P21453 whole entry, looked up): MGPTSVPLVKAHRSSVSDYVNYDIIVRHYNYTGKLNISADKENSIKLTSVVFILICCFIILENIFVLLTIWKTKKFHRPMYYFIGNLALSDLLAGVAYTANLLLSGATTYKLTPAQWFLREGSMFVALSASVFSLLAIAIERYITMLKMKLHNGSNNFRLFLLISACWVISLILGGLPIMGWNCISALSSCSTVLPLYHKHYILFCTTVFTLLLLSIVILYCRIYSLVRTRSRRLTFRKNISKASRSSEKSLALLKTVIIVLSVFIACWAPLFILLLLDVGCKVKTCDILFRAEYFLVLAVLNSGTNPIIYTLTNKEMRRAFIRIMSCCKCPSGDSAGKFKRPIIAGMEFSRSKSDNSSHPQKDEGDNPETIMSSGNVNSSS
The depositor's hits bear a star; ? = inconclusive; / = not tested or not shown; ! = a repeat was not active. In the library only some 1.1% were active in any assay of this set; here they are far more common.

SMILES | Redox H2O2 prof | p97 inhibitor | S1P4 ag | S1P4 antagonist | S1P3 antagonist | SUMO HTRF inh | S1P4 antag conf | S1P1 antagonist
COc1ccccc1-n1c(=O)oc2ccc(Cl)cc2c1=O | 2 | -4 | -2 | -1 | -4 | -2 | / | /
O=C1CCCCc2sc(Br)c([N+](=O)[O-])c2N1 | / | 12 | -3 | 80* | 1 | 9 | 102* | 66*
Cc1cccc(N=C2NC(=O)/C(=C/c3cccn3C)S2)c1C | / | -5 | 1 | 36* | 23 | -3 | 16 | 14
CC(C)(C)C(=O)Cn1ncc(Br)c(Br)c1=O | 0 | 5 | -4 | 64* | -1 | 15 | 93* | 34
CN(C)/N=C/C=C1\CC/C(=C\c2ccc(Br)cc2)C1=O | 0 | -3 | -1 | 30* | / | 20 | 11 | 13
CC(NC(=O)Cn1ncc(Cl)c(Cl)c1=O)C12CC3CC(CC(C3)C1)C2 (configuration not stated) | 0 | 5 | -2 | 51* | -10 | 0 | -19 | -11
COc1ccc(C(=O)NCCN2CCCC2)cc1[N+](=O)[O-] | / | / | / | / | / | 9 | / | /
CCOC(=O)c1c(-c2ccccc2)oc2ccc(OC(C)=O)cc12 | 1 | -7 | -1 | -26 | / | 17 | / | /
O=C(Nc1cccc(Cl)c1)Nc1nccs1 | 0 | 13 | 3 | 35*! | -7 | 5 | 24 | 23
Cc1cc(OCC(=O)N[C@@H](CSCc2ccccc2)C(=O)O)c2c(C)c(C)c(=O)oc2c1 | / | / | / | / | / | 22 | / | /
Cc1cccc(-n2c(O)c(C=Nc3ccccc3-c3n[nH]c(=S)[nH]c3=O)c3ccccc3c2=O)n1 | / | -5 | 0 | -3 | -7 | 17 | / | /
Oc1ccccc1C1CC(c2cccs2)=NC(c2cccc(Br)c2)N1 (configuration not stated) | 0 | 7 | 2 | 30* | -1 | 23 | 43* | 20
Cc1ccn2cc(-c3cccc(NC(=O)CCC(=O)O)c3)nc2c1 | / | / | / | / | / | 2 | / | /
CC(C)c1ccc(-c2nc(N3CCCCC3)[nH]c(=O)c2C#N)cc1 | -3 | -1 | 4 | -11 | / | -30 | / | /
Cc1ccc(-c2nc(NC(=O)c3nn(C)cc3[N+](=O)[O-])sc2C)cc1 | -1 | 3 | -8 | 78* | / | 5 | 115* | -10
Cc1cccc(CS(=O)(=O)c2nnc([C@H](Cc3ccccc3)NC(=O)OC(C)(C)C)o2)c1 | 0 | -7 | -2 | 88* | / | 32 | 93* | 24
O=C(Nc1ccccc1)Nc1cc(OCC(F)(F)F)cc(OCC(F)(F)F)c1 | -1 | -1 | -1 | 101* | -5 | -12 | 112* | -6
O=C1/C(=C/Nc2ccc3c(c2)OCO3)CCc2ccccc21 | -1 | -8 | 0 | 31* | 47 | ? | 21 | 74*
CCCCc1ccc(/C=C2\C(=O)c3ccccc3C(O)=C2C(=O)OCC)cc1 | -1 | -3 | -1 | 36* | / | 2 | 68* | 22
O=C(O)CN=CC1=C(O)CC(c2ccccc2)CC1=O (configuration not stated) | / | / | / | / | / | -3 | / | /
CCOC(=O)c1ccc(NC(=O)Cn2nc(C)c3ccccc3c2=O)cc1 | / | / | / | / | / | -7 | / | /
CC(=O)OCCn1c(C)[n+](CCOC(C)=O)c2cc(Cl)c(Cl)cc21 | 0 | 3 | 0 | -16 | -4 | 4 | / | /
CCCc1cc(=O)[nH]c(SCC(=O)c2cc(C)n(CC(F)(F)F)c2C)n1 | 0 | 0 | 0 | 0 | -10 | 3 | / | /
Cc1cc(O)cc(O)c1-c1onc(C(F)(F)F)c1-c1cscn1 | 2 | 4 | 1 | 3 | 0 | -12 | / | /
COc1ccc(CCNC(=O)Cn2c(=O)n(-c3ccc(F)cc3F)c(=O)c3sccc32)cc1OC | 0 | 3 | 2 | -24 | 4 | 9 | / | /
SMILES | Redox H2O2 prof | p97 inhibitor | S1P4 ag | S1P4 antagonist | S1P3 antagonist | SUMO HTRF inh | S1P4 antag conf | S1P1 antagonist
CNC(=O)c1nnsc1S(=O)(=O)c1ccc(Cl)cc1 | 1 | 11 | -3 | 61* | -4 | 23 | 103* | 76*
Cc1cc(C)c(C(=O)Nc2ccc(Br)c(C(F)(F)F)c2)c(C)c1 | / | 6 | 1 | 29* | -1 | -16 | 53* | 2
CCc1nnc(N/N=C/c2ccccc2Cl)n1N | 1 | 0 | -1 | 40* | / | -10 | 4 | -3
COc1ccc(CCNC(=O)C2CCN(Cc3nc(-c4cccc(Cl)c4)oc3C)CC2)cc1OC | 0 | 1 | -2 | 30* | -12 | 8 | 4 | -10
O=C(NCc1cccnc1)/C(=C/c1ccc(-c2ccc(Cl)cc2)o1)S(=O)(=O)c1ccccc1 | -1 | 5 | -1 | 49* | / | 17 | 101* | 43*
O=C(N/N=C/c1cn[nH]c1-c1ccc(Cl)cc1)c1ccc([N+](=O)[O-])cc1 | 0 | 5 | 0 | -22 | -16 | -19 | / | /
COc1ccccc1-c1cc(C(=O)Nc2c(F)cc(F)cc2Br)no1 | 0 | -5 | -1 | 41* | 12 | 19 | 42* | 16
O=S(=O)(c1ccc(Cl)c(Cl)c1)c1snnc1-c1ccccc1 | 0 | 23* | 0 | 56* | / | -6 | 114* | 75*
COc1cc(C(=O)N2CCC(n3cnc4cc(F)ccc43)CC2)cc(OC)c1OC | 2 | 4 | -2 | -5 | -34 | -3 | / | /
Cc1cc(N(C)C)c(C#N)c(NCc2ccccc2)n1 | -1 | 0 | 0 | 35* | 6 | 16 | 24 | 24
COc1ccccc1NC(=O)CN1CCN(c2ccccc2)CC1 | 0 | -1 | 3 | 1 | 0 | 22 | / | /
CCOC(=O)C1CCN(c2c(NCc3ccc(C(=O)Nc4ccc(C)cc4)cc3)c(=O)c2=O)CC1 | / | 5 | 0 | -9 | -14 | 24 | / | /
Cc1cc2oc(C(=O)Nc3c(C)n(C)n(-c4ccccc4)c3=O)c(C)c2cc1C | 0 | 1 | 0 | 30* | -4 | 15 | 61* | 48*
Cc1ccc(OCCn2cc(C=O)c3ccccc32)cc1 | / | / | / | / | / | -6 | / | /
CCOC(=O)Cn1nc(C)c(NC(=O)COc2ccc([N+](=O)[O-])c(C)c2)c1C | -1 | 1 | 1 | 40* | -9 | -7 | 2 | 24
O=S(=O)(Nc1cccc2ncccc12)c1cccs1 | 0 | 6 | -1 | 54* | 4 | -77 | 106* | 91*
O=C1/C(=C/c2ccc(N3CCOCC3)o2)SC(=Nc2ccccc2)N1CCc1c[nH]c2ccccc12 | -3 | 4 | 0 | 46* | / | 17 | 64* | 46*
